Shown are actives, neighbours in structure and some others; about 6% of the full set was active somewhere.
Tau FP inhib = qHTS for Inhibitors of Tau Fibril Formation, Fluorescence Polarization; Microtubule-associated protein tau (Homo sapiens), P10636; K18 P301L tau heparin fibrillization, Alexa594 FP, 6 h; 280,000 tested, 0.39% active; AID 1468, 2008; Potency, µM (top dose mostly 57.7 µM), without a hit: at the top dose activity, negative = inhibition, usual class: inhibitors; note: nearly all actives have a fitted effect of over 55% in size
Target sequence (P10636 561-689 P618L limits assumed): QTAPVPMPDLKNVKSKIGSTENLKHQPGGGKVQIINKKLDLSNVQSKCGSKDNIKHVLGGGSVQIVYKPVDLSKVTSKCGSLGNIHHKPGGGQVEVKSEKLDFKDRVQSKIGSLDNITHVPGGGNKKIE
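Human tau K18 […] P301L fragment, 15 uM unlabeled plus 0.24 uM Alexa 594-labeled tau (final), with compound and 20 uM heparin in 100 mM sodium acetate pH 7; 6 hr at 37 C, then Alexa 594 FP read.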
PLK1 PBD inh = qHTS for Inhibitors of PLK1-PDB (polo-like kinase 1 - polo-box domain): Primary Screen; Serine/threonine-protein kinase PLK1 (Homo sapiens), P53350; Plk1 PBD binding of FITC phosphopeptide, fluorescence polarization; Potency, µM, without a hit: max response, negative = inhibition, most hits filed as inhibitors; 360,000 tested, 2.8% active; AID 720504, 2013; note: series mostly up to about 57 µM; nearly all actives have a fitted effect of over 65% in size
Target sequence (P53350 whole entry, looked up, the tested form may be a part): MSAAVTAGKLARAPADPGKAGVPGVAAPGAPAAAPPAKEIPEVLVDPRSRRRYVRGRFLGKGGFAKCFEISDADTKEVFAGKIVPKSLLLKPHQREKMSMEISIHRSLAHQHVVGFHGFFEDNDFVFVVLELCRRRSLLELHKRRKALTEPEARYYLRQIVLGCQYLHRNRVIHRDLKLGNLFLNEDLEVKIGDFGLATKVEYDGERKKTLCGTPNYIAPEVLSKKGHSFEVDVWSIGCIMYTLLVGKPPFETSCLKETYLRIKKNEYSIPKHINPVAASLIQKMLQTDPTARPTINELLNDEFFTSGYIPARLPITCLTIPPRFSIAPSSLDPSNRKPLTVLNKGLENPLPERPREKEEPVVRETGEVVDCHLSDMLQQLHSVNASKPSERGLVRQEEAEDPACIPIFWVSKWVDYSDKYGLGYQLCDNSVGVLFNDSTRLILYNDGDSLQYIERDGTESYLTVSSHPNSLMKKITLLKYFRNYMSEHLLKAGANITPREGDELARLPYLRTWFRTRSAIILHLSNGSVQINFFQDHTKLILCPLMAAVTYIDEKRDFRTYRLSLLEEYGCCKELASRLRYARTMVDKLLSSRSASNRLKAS
VDR inh = Inhibitors of the vitamin D receptor (VDR): qHTS; 400,000 tested, 0.93% active; Potency, µM, without a hit: max response, negative = inhibition, hits mostly inhibitors; VDR-SRC2-3 peptide fluorescence polarization, 2 h; AID 504847, 2011
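Signal is fluorescence polarization, reporting how far test compounds block the interaction of VDR with the SRC2-3 coregulator peptide after a 2 h room-temperature incubation.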
Sfp PPTase inh = qHTS Assay for Inhibitors of Bacillus subtilis Sfp phosphopantetheinyl transferase (PPTase) | 4'-phosphopantetheinyl transferase ffp (Bacillus subtilis), Q9F4F7 | Biochemical Sfp PPTase activity, qHTS | Potency, µM, without a hit: largest response in the series, negative = inhibition, hits mostly inhibitors | 310,000 tested, 3.5% active | AID 1490, 2009;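 note: the enzyme is Sfp with the accession as filed and its product quenches rhodamine fluorescence; 0% = enzyme reaction without inhibitor and -100% = no enzyme wells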
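After 15 min at room temperature with compound, 15 nM Sfp received 5 uM rhodamine-CoA plus 12.5 uM BHQ-2-ybbR (50 mM Hepes pH 7.6, 10 mM MgCl2). Rate came from the fluorescence difference over 30 min, ex 525/em 598 nm.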
Tau fluor counter = Counterscreen qHTS for Inhibitors of Tau Fibril Formation, Fluorescence Polarization. tau K18 P301L Alexa594 fluorescence, heparin fibrillization. Potency, µM (highest dose often 57.7 µM), for inactives: at the top dose activity change, negative = decrease. 280,000 tested, 0.93% active. AID 1463, 2008; note: nearly all actives have a fitted effect of over 55% in size
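Human tau K18 P301L (15 uM unlabeled, 0.24 uM Alexa 594-labeled) in 100 mM sodium acetate pH 7 with 20 uM heparin, 6 hr at 37 C. ThT 30 uM added, 1 hr ambient; Alexa 594 FP and total fluorescence read at 555/632 nm.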
Tau ThT inhib = qHTS for Inhibitors of Tau Fibril Formation, Thioflavin T Binding | Microtubule-associated protein tau (Homo sapiens), P10636 | recombinant tau K18 P301L (four-repeat tau fragment), heparin-induced fibrillization, ThT fluorescence | Potency, µM (top dose mostly 57.4 µM), inactives show at the top dose activity, negative = inhibition, hits mostly inhibitors | 270,000 tested, 2.1% active | AID 1460, 2008; note: nearly all actives have a fitted effect of over 55% in size
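Heparin-induced fibrillization of the P301L-mutant K18 repeat-domain fragment of human tau was followed by ThT binding in quantitative high-throughput format.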
Starred values were filed as active, the others as inactive; ? = inconclusive; nt = no result shown; [ ] = another dose, or the depositor's remark. Calls come from the whole dose curve; as a rule, active = well fitted curve in the direction sought with a large enough effect; inconclusive = small, poorly fitted or top-dose-only effect, or another doubt; inactive = no such curve, though single readings can be large; an effect the other way counts as inactive or inconclusive. Unless noted, % is set by controls: 0 for no effect and ±100 for the full control effect; potency is the fitted concentration of half-maximal effect.

SMILES	Tau FP inhib	PLK1 PBD inh	VDR inh	Sfp PPTase inh	Tau fluor counter	Tau ThT inhib
NC(=O)N/N=C/c1ccc(-c2ccc(S(=O)(=O)Nc3ncccn3)cc2)o1	nt	-7.8%	-9.7%	nt	nt	nt
COC(=O)C=P(c1ccccc1)(c1ccccc1)c1ccccc1	1.8%	nt	9.4%	-23.8%	1.4%	-0.7%
O=C(O)c1cc(-c2ccco2)nn1-c1cccc(Cl)c1	-9.1%	?	-18.8%	20µM*	-3.4%	-2.3%
O=C(N/N=C/c1c[nH]c2ccc(Br)cc12)c1ccn(Cc2ccc(Cl)cc2)n1	9.8%	-7.6%	1.0%	5.5%	11.2µM*[quencher]	?
COc1ccc(C)cc1NS(=O)(=O)c1cnc(N)nc1	4.1%	nt	-0.1%	nt	-2.2%	2.5%
CC(=O)c1ccc(NS(=O)(=O)c2ccc(N)cc2)cc1	-3.5%	29.9µM*	?	12.3%	-3.6%	-2.0%
Cc1ccc(NC(=O)CCS(=O)(=O)c2cccc3nsnc23)c(C)c1	-5.0%	nt	-9.2%	nt	-10.7%	-5.6%
CCN(CC)c1nc2ccccc2c(N)c1-c1ccccc1	3.8%	-6.1%	1.5%	79.4µM*	-3.0%	-1.2%
Cc1ccccc1NC(=O)/C=C/c1ccc([N+](=O)[O-])s1	?	-19.9%	-13.2%	4.8%	?	12.6µM*
Cn1c(=O)c(Nc2ccc(Cl)cc2)c2c3c(cccc31)C(=O)c1ccccc1-2	2.4%	13.4µM*	5.3%	-14.5%	?	?
COc1ccc(C2=NC3(CCCCCC3)N(CC(=O)Nc3cccc(Cl)c3)C2=O)cc1	?	nt	7.0%	nt	?	4.1%
Cc1nc(NC(=S)NC(=O)c2ccco2)sc1C(=O)N(C)C	nt	-12.2%	10.5%	22.4µM*	nt	nt
COc1ccc(S(=O)(=O)N2CCOCC2)cc1NC(=O)CSc1n[nH]c(C(C)C)n1	3.7%	26.7µM*	1.1%	25.1µM*	0.8%	-0.4%
CCOC(=O)C(O)(NC(=O)c1cccnc1)C(F)(F)F (stereo not given)	2.3%	2.8%	3.2%	8.5%	-2.5%	0.4%
O=c1oc2ccccc2nc1/C=C(O)/C=C/c1ccc(F)cc1	15.1%	3.3%	-26.3%	79.4µM*	1.9%	8.1%
Fc1cccc(-c2n[nH]c(=S)n2-c2ccccc2)c1	nt	-13.8%	-3.5%	13.6%	nt	nt
N#CC(C#N)=C1C=CC=CN1/C(=C\c1ccco1)C(=O)c1ccccc1	20µM*	11.9µM*	14.1µM*	15.8µM*	?	14.1µM*
N#CC1=C(N)NC(SCc2ccc(Cl)cc2)=C(C#N)C12CCCCC2	6.1%	-22.1%	-8.7%	4.5%	8.91µM*[quencher]	?
O=C1CCCC(=O)C1CS(=O)(=O)c1ccccc1	28.2µM*	-15.7%	39.8µM*	20µM*	-29.5%	17.8µM*
CC(=O)N1CCN(c2ccc(NC(=O)/C=C/c3ccccc3)cc2)CC1	8.7%	-10.0%	-13.2%	12.9%	-27.3%	2.51µM*
COc1ccc(-c2cn3c4c(sc3n2)CCCC4)cc1	12.8%	-1.5%	9.4%	79.4µM*	-28.5%	?
Cc1[nH]c2ccccc2c1CCN(Cc1cccnc1)C(=S)Nc1cccc(F)c1	?	-3.7%	-2.5%	10.1%	?	-11.0%
Cc1ccc(C)c2[nH]c(=O)c(CN(CC3CCCO3)C(=S)NCc3ccco3)cc12 (stereo not given)	-5.8%	-16.5%	-0.8%	-23.8%	-26.7%	nt
CCOC(=O)c1ccc(NC(=O)c2cn(-c3ccccc3)nc2-c2ccc(Br)cc2)cc1	17.8µM*	nt	4.1%	nt	?	-13.7%
Cc1c(C(=O)Nc2ccncc2)sc2nc(-c3ccc(F)cc3)cn12	?	-1.3%	-5.3%	-15.0%	-7.0%	-12.5%
SMILES	Tau FP inhib	PLK1 PBD inh	VDR inh	Sfp PPTase inh	Tau fluor counter	Tau ThT inhib
Cc1nc(N2CCOCC2)c2nc(-c3ccccc3)n(C(C)CN(C)C)c2n1 (stereo not given)	-7.3%	nt	nt	15.4%	-16.5%	-12.7%
COC(=O)/C=C1\S/C(=N/NC(=O)c2ccc(OC)cc2)NC1=O	-0.7%	18.9µM*	-6.8%	10.4%	-4.2%	-22.1%
O=C(O)C(c1ccccc1)N1C(=O)/C(=C\c2ccc(O)c(O)c2)SC1=S (stereo not given)	nt	-16.2%	-11.9%	-8.8%	nt	nt
O=C(CCS(=O)(=O)c1ccccc1)NC1CCCCC1	nt	-0.6%	0.2%	0.4%	nt	nt
N#C/C(=N\Nc1cccc(Cl)c1)C(=O)c1ccccc1	10.9%	?	-15.7%	11.7%	?	10µM*
CCNC(=S)N/N=C/c1cccc(/C=N/NC(=S)NCC)c1	7.7%	-15.2%	-4.2%	39.8µM*	10.7%	12.9%
O=C(NCC(c1ccco1)N1CCCC1)c1ccc(Cl)c(S(=O)(=O)N2CCc3ccccc32)c1 (stereo not given)	nt	-3.4%	?	nt	nt	nt
CCc1ccccc1NC(=O)CN(Cc1ccccc1)S(=O)(=O)c1ccc(Br)cc1	0.3%	nt	-13.5%	nt	-10.4%	?
CC1C(=O)CCC1(C(=O)O)c1ccccc1 (stereo not given)	2.6%	23.8µM*	-6.7%	20.3%	-2.2%	-4.2%
CC(=O)c1ccc(N=Nc2c(C)[nH][nH]c2=O)cc1	nt	-2.2%	-8.0%	nt	nt	nt
C=CCC(C)(NCc1ccccc1)c1ccccc1 (stereo not given)	0.5%	21.2µM*	?	2.0%	-9.0%	-6.6%
COc1ccc(C(C)(NC(C)=O)c2nc(-c3cccc(NC(C)=O)c3)cs2)cc1 (stereo not given)	nt	-1.8%	nt	nt	nt	nt
Cc1ccc(/C=C2\Sc3ccccc3C2=O)s1	1.9%	-4.0%	-2.0%	0.5%	-15.5%	3.16µM*
O=C(Cc1ccccc1)NCc1n[nH]c(=S)n1-c1ccc(Br)cc1	8.5%	10.6µM*	?	9.1%	-3.6%	-3.1%
CC(=O)Nc1ccc(S(=O)(=O)NNC(=O)c2ccc3c(c2)OCO3)cc1	nt	0.2%	1.3%	9.8%	nt	nt
Cc1ccc(-n2c(=O)c3ccc(C(=O)NCc4ccccc4Cl)cc3n(CC(=O)Nc3cccc(F)c3)c2=O)cc1	15.8µM*	nt	3.0%	nt	?	6.9%
CN(c1ccccc1)c1ccc(/C=C(\CCC(=O)O)c2nc3ccccc3s2)cc1[N+](=O)[O-]	-20.9%	23.8µM*	-12.9%	7.0%	?	14.1µM*
COc1ccc(C(=O)COC(=O)c2ccccc2NS(=O)(=O)c2ccc(O)c([N+](=O)[O-])c2)cc1	10.3%	?	-21.6%	8.4%	-29.6%	15.8µM*
Cc1ccc(C)c(S(=O)(=O)Nc2ccc(C(N)=O)cc2)c1	-5.4%	-11.7%	12.8%	10.2%	-4.6%	-4.6%
